PubChem BioAssay AID1159580 (chemical genetic matrix, 2015)
Several values for one entry are separate records, joined by “and”; a condition that tells them apart may be missing. Equal entries are not always repeated. Screen size: about 5,500 compounds; about 2,000 (36%) were called active. About 18% were inconclusive and are not listed. No stated cut-off is given here; in the data, active means normalized growth mostly below about 0.91 (no sharp cut-off); inconclusive means no clear call, values can overlap the other calls; inactive means mostly above about 0.92. Some of the results follow.

Assay: chemical genetic growth profiling, strain panel (AID 1159580);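 further: tested at 20 µM; growth read once vehicle control cultures reached saturation at 30 °C; 1 = growth at the plate median or of vehicle wells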
Conditions: S. cerevisiae deletion strains, growth OD

Measured: normalized growth

C=C1c2c(Cl)ccc(O)c2C(O)=C2C(=O)[C@]3(O)C(O)=C(C(N)=O)C(=O)[C@@H](N(C)C)[C@@H]3[C@@H](O)[C@H]12
active: locus YER015W, strain faa2, stronger effect = lower value 0.912
inactive: locus YAL013W, strain DEP1, stronger effect = lower value 0.972 | locus YAL021C, strain ccr4, stronger effect = lower value 0.964 | locus YAL026C, strain drs2, stronger effect = lower value 0.934 | locus YAL030W, strain snc1, stronger effect = lower value 0.981 | locus YBL061C, strain skt5, stronger effect = lower value 0.976 | locus YBR009C, strain hhf1, stronger effect = lower value 0.958 | locus YBR021W, strain FUR4, stronger effect = lower value 0.914 | locus YBR023C, strain chs3, stronger effect = lower value 0.966 | locus YBR171W, strain sec66, stronger effect = lower value 0.999 | locus YBR229C, strain ROT2, stronger effect = lower value 0.977 | locus YBR231C, strain swc5, stronger effect = lower value 0.978 | locus YBR279W, strain paf1, stronger effect = lower value 0.956 | locus YCL011C, strain gbp2, stronger effect = lower value 0.935 | locus YCL016C, strain dcc1, stronger effect = lower value 0.936 | locus YCL029C, strain bik1, stronger effect = lower value 0.948 | locus YCL061C, strain MRC1, stronger effect = lower value 0.954 | locus YCL069W, strain vba3, stronger effect = lower value 0.977 | locus YCR088W, strain abp1, stronger effect = lower value 0.981 | locus YDL005C, strain med2, stronger effect = lower value 0.99 | locus YDL035C, strain GPR1, stronger effect = lower value 0.954 | locus YDL040C, strain nat1, stronger effect = lower value 0.993 | locus YDL074C, strain BRE1, stronger effect = lower value 0.946 | locus YDL101C, strain DUN1, stronger effect = lower value 0.965 | locus YDL134C, strain PPH21, stronger effect = lower value 0.909 | locus YDL185W, strain tfp1, stronger effect = lower value 0.961 | locus YDL192W, strain arf1, stronger effect = lower value 0.95 | locus YDR001C, strain nth1, stronger effect = lower value 0.973 | locus YDR069C, strain doa4, stronger effect = lower value 0.965 | locus YDR101C, strain arx1, stronger effect = lower value 0.961 | locus YDR137W, strain rgp1, stronger effect = lower value 0.977 | locus YDR150W, strain NUM1, stronger effect = lower value 0.98 | locus YDR159W, strain sac3, stronger effect = lower value 0.966 | locus YDR162C, strain NBP2, stronger effect = lower value 0.945 | locus YDR195W, strain ref2 1.01 | locus YDR297W, strain sur2, stronger effect = lower value 0.981 | locus YDR318W, strain mcm21, stronger effect = lower value 0.947 | locus YDR334W, strain swr1, stronger effect = lower value 0.949 | locus YDR335W, strain msn5, stronger effect = lower value 0.967 | locus YDR388W, stronger effect = lower value 0.986 | locus YDR392W, strain spt3, stronger effect = lower value 0.849 | locus YDR502C, strain sam2, stronger effect = lower value 0.98 | locus YEL003W, strain gim4, stronger effect = lower value 0.967 | locus YEL037C, strain rad23, stronger effect = lower value 0.962 | locus YEL061C, strain CIN8 (second series), stronger effect = lower value 0.974 | locus YEL061C, strain CIN8, stronger effect = lower value 0.976 | locus YER016W, strain bim1, stronger effect = lower value 0.964 | locus YER110C, stronger effect = lower value 0.989 | locus YER111C, strain swi4, stronger effect = lower value 0.949 | locus YER155C, strain BEM2 (second series), stronger effect = lower value 0.947 | locus YER155C, strain BEM2, stronger effect = lower value 0.992 | locus YER167W, strain BCK2, stronger effect = lower value 0.962 | locus YFR010W, strain ubp6, stronger effect = lower value 0.958 | locus YGL078C, strain dbp3, stronger effect = lower value 0.964 | locus YGL086W, strain mad1, stronger effect = lower value 0.964 | locus YGL167C, strain pmr1, stronger effect = lower value 0.971 | locus YGL173C, strain kem1, stronger effect = lower value 0.983 | locus YGL227W, strain vid30, stronger effect = lower value 0.997 | locus YGL240W, strain doc1, stronger effect = lower value 1.01 | locus YGL248W, strain PDE1, stronger effect = lower value 0.916 | locus YGL253W, strain hxk2, stronger effect = lower value 0.968 | locus YGR078C, strain PAC10, stronger effect = lower value 0.882 | locus YGR135W, strain pre9, stronger effect = lower value 0.94 | locus YGR229C, strain SMI1, stronger effect = lower value 0.957 | locus YGR252W, strain gcn5, stronger effect = lower value 0.967 | locus YHR013C, strain ard1, stronger effect = lower value 0.975 | locus YHR027C, strain rpn1, stronger effect = lower value 0.962 | locus YHR030C, strain SLT2, stronger effect = lower value 0.969 and 0.993 | locus YHR079C, strain IRE1 (second series), stronger effect = lower value 0.961 | locus YHR079C, strain IRE1, stronger effect = lower value 0.985 | locus YHR094C, strain hxt1, stronger effect = lower value 0.974 | locus YHR129C, strain ARP1, stronger effect = lower value 0.958 | locus YHR142W, strain chs7, stronger effect = lower value 0.981 | locus YHR200W, strain rpn10, stronger effect = lower value 0.952 | locus YIL066C, strain RNR3, stronger effect = lower value 0.915 | locus YIL073C, strain SPO22, stronger effect = lower value 0.952 | locus YIL125W, strain kgd1, stronger effect = lower value 0.98 | locus YIR030C, strain dcg1, stronger effect = lower value 0.98 | locus YJL092W, strain hpr5, stronger effect = lower value 0.966 | locus YJL095W, strain BCK1 (second series), stronger effect = lower value 0.976 | locus YJL095W, strain BCK1, stronger effect = lower value 0.898 and 0.992 | locus YJL115W, strain asf1, stronger effect = lower value 0.979 | locus YJL129C, strain trk1, stronger effect = lower value 1.01 | locus YJL134W, strain LCB3, stronger effect = lower value 0.98 | locus YJL154C, strain vps35, stronger effect = lower value 0.985 | locus YJL164C, strain tpk1, stronger effect = lower value 0.928 | locus YJL166W, strain qcr8, stronger effect = lower value 0.976 | locus YJL168C, strain set2, stronger effect = lower value 0.974 | locus YJL187C, strain SWE1 (second series), stronger effect = lower value 0.885 | locus YJR043C, strain POL32, stronger effect = lower value 0.879 | locus YJR066W, strain TOR1, stronger effect = lower value 0.951
